Growth data for 40 compounds are collected here from PubChem BioAssay (NCI).

The panel holds about 83,000 compounds, 20% with a hit somewhere; the sample as a whole holds those more often.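 48-hour exposure, single concentration, 96-well plates; percent growth endpoint where 0 means no net growth. Active: below 10.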 Activity calls are given as the source filed them.

The assay deals with HL-60(TB) leukemia. Briefly: NCI-60 one-dose screen, 48 h (100 = growth as untreated, 0 = no growth, -100 = all killed). The note with it: 10 µM unless noted.
As to `CC1(COc2ccc3ncc(C#Cc4cncc(C(=O)Nc5cccc(C(F)(F)F)c5)c4)n3n2)COC1`, the growth is 39.9% (inactive).

Turning to `CN1CCN(CCCCCC(=O)Nc2nc(-c3cccc(NS(=O)(=O)c4cccc5c(N(C)C)cccc45)c3)cs2)CC1`, the growth is 75.1% (inactive).

On to `Cc1ccc2c(n1)C(=O)C(Cl)=C(Nc1ccc(C(C)C)cc1)C2=O`, for which the growth was -0.278% (active).

For `O=C(Nc1ccc(-c2nc(-c3cccc(O)c3)c(-c3ccnc(Br)c3)[nH]2)cc1)c1ccccc1`, the growth was -53.1% (active).

Turning to `Cc1cc(S(=O)(=O)N(C)C)cc(NCC(=O)NC(=O)NCC(C)C)c1C`, the growth is 128% (inactive).

In the case of `CCNC(=O)N1CCc2cc(OC)c(OCCc3ccc(OC)cc3)cc2C1c1ccc(OC)cc1C` (stereo not given), the growth is 23.9% (inactive).

With `COc1ccc(CNS(=O)(=O)/N=C2\NC(=O)NC2=C(Cl)Cl)cc1`, the growth is -11.1% (active).

`O=C(CSc1nnc(-c2ccc3nc(-c4ccccc4)[nH]c3c2)o1)Nc1ccc(C(=O)/C=C/c2ccccc2)cc1`: the growth was 109% (inactive).

Turning to `O=C1CC2(CCOCC2)Oc2ncccc21`, the growth is 13.3% (inactive).

For the compound `CC1=C(C)C(=O)C(Nc2ccc(C)cc2)=C(Br)C1=O`, the growth is 68.6% (inactive).

Regarding `COc1cc(/C=C/C(=O)c2ccc(NC(=O)COc3cccc4cccnc34)cc2)cc(OC)c1OC`, the growth was 34.7% (inactive).

`COc1ccc(C(=O)/C=C/c2ccc(Oc3nc(NCCO)nc(N4CCOCC4)n3)c(OC)c2)cc1`: the growth was 15.5% (inactive).

Regarding `O=S(=O)(Nc1ccc2c(c1)OC(F)(F)O2)c1ccc(-c2cnc(C3CC3)o2)cc1`, the growth was 3.85% (active).

As for `CCCSc1nc(Nc2ccc(/C(C)=N\NC(N)=S)cc2)c(C#N)c(-c2ccccc2)n1`, the growth is 64% (inactive).

For the compound `O=c1[nH]c(CNc2ccc(NCc3c(-c4ccccc4)no[n+]3[O-])cc2)nc2c1cnn2-c1ccccc1`, the growth was 63.1% (inactive).

For the compound `O=C1CC(=O)N2CSCN(C(c3ccccc3)c3nc4ncncc4[nH]3)C2=N1` (stereo not given), the growth was 118% (inactive).

In the case of `CN(C)CCNC(=O)c1ccc(-c2nc3ccc4[nH]ncc4c3c3c2CCC3)cc1`, the growth was -18.8% (active).

For the compound `Cc1ccc2c(n1)C(=O)C(Cl)=C(Nc1ccc(C(F)(F)F)cc1)C2=O`, the growth was 35.8% (inactive).

For the compound `COc1cc(/C=C/C(=O)c2ccc(NC(=O)CSc3nnc(-c4ccc(-c5nc6ccc(Cl)cc6[nH]5)cc4)o3)cc2)cc(OC)c1OC`, the growth was 73.6% (inactive).

Regarding `COCCC[C@H]1O[C@@](O)([C@H](C)[C@@H]2CC(OC)C(O)/C=C(C)/C=C(C)/C=C(\C)C(OC3O[C@@H](C)[C@H](O)C(O)[C@@H]3O)C(C)/C=C(C)/C=C(OC)/C=C(\C)C(=O)O2)C(OC)C(O)[C@]1(C)O[C@H]1C[C@@H](O)[C@H](O[C@H]2C[C@](C)(O)[C@H](O)C(C)O2)C(C)O1` (stereo not given in full), the growth was 36% (inactive).

Take `O=C(O)c1ccc(-n2cc(CNc3cc(F)c(F)c(F)c3)c(-c3cccc(F)c3)n2)cc1`: the growth was 108% (inactive).

Turning to `CN(C)CCn1c2ccc(N)cc2c2nc3ccccc3nc21`, the growth was 12% (inactive).

As for `COc1cc(C(=O)C[n+]2ccc3ccccc3c2)cc(OC)c1OC`, the growth was 92.7% (inactive).

Turning to `CS(=O)(=O)c1ccc(-n2cc(/C=C/C(=O)c3ccc(NC(=O)CO[N+](=O)[O-])cc3)c(-c3ccc(Cl)cc3)n2)cc1`, the growth is 109% (inactive).

As for `O=C(C[n+]1ccnc2ccccc21)c1ccc(O)c(O)c1`, the growth was -24.7% (active).

For `COc1cccc(/C=C/C(=O)c2ccc(NC(=O)COc3cccc4cccnc34)cc2)c1`, the growth is 80.5% (inactive).

Turning to `Cn1cc(-c2nnc(N)nc2-c2cn(C)c3ccc(F)cc23)c2cc(F)ccc21`, the growth was 79.3% (inactive).

With `CC(C)=CCc1c(O)c(CC=C(C)C)c2c(c1O)C(=O)C1=C[C@@H]3C[C@H]4C(C)(C)O[C@@](C/C=C(\C)C(=O)O)(C3=O)[C@@]14O2`, the growth is -14.1% (active).

Turning to `C/C=C/C=C1\C[C@H]2CO[C@H](O2)C1=O`, the growth is 99.8% (inactive).

Regarding `COc1ccc(N2CCN(C3=C(Cl)C(=O)C(C)=C(C)C3=O)CC2)cc1`, the growth was 80.3% (inactive).

Regarding `Cc1ccccc1NC1CC(=O)N(c2ccc(Cl)cc2Cl)C1=O` (stereo not given), the growth was 102% (inactive).

For the compound `COc1ccc2sc(NC(=O)CCCCCCNC(=O)C(O)(O)C(F)(F)F)nc2c1`, the growth was 11.8% (inactive).

Consider `Brc1cc(-c2cc(-c3ccc4c(c3)OC=CO4)[nH]n2)cs1`, for which the growth was 91.6% (inactive).

As to `NC(N)=Nc1ccc(Oc2cccc(Nc3ccc(Br)c(C(F)(F)F)c3)c2)cc1`, the growth was -50.3% (active).

As to `CCNC(=O)Oc1ccc(/C(=C(/C)c2ccc(OC)cc2)c2ccc(OCCN3CCCCCC3)cc2)cc1`, the growth was 22.5% (inactive).

In the case of `C#Cc1nc(C2=C(C)C(=N\O)/C(=N/O)C2)cs1`, the growth was 81.7% (inactive).

For the compound `CN1CCN(c2ccc(Nc3nc(NCCNC(=O)c4ccccc4)c4sccc4n3)cc2)CC1`, the growth is 22.2% (inactive).

As for `C#C[C@]1(O)CC[C@H]2[C@@H]3CC=C4c5sc(Nc6cccc(Cl)n6)nc5CC[C@]4(C)[C@H]3CC[C@@]21C`, the growth is -15.6% (active).

Consider `CS(=O)(=O)c1ccc(-c2nc3ccccn3c2C=Nc2ccc(Cl)cc2)cc1`, for which the growth was 59.7% (inactive).

In the case of `Clc1ccc2c(NCCCn3ccnc3)c3oc4ccc(Cl)cc4c3nc2c1`, the growth was 78.6% (inactive).
